# Source: PubChem BioAssay (EPA / NIEHS)
# Inconclusive results are not listed. Calls of active or inactive are those of the source. The calls were made as follows, unless noted: active = hit-call score of the fitted dose curve at least 0.9, where 1 is the maximum; inactive = score below 0.9.
# Legend:
# [1] = read-out: Monocyte Chemoattractant Protein-1 (MCP1), CCL2 (gene 6347); test: BSK_SAg_MCP1: BioMAP Diversity Plus: SAg Assay for Monocyte Chemoattractant Protein-1 (MCP1) Biomarker Activity (AID 2283090); settings: primary human HUVEC with PBMC; actives raise or lower the signal
# Outline: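 MCP-1 levels in the endothelial–PBMC SAg co-culture were quantified by ELISA at 24 h post-dosing; both increases and decreases versus DMSO scored. Cytotoxicity monitored by SRB total protein in parallel cultures.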
# [2] = read-out: E-selectin (Homo sapiens) (UniProt P16581); test: BSK_SAg_Eselectin: BioMAP Diversity Plus: SAg Assay for Eselectin Biomarker Activity (AID 2283091); settings: primary human HUVEC with PBMC; actives raise or lower the signal
# Outline: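 Human umbilical vein endothelial cells co-cultured with peripheral blood mononuclear cells, SAg system. E-selectin is measured by ELISA 24 h after dosing and fitted bidirectionally against DMSO. Cytotoxicity is checked by SRB staining of parallel cultures.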
# [3] = read-out: Monokine induced gamma interferon (MIG), CXCL9 (gene 4283); test: BSK_SAg_MIG: BioMAP Diversity Plus: SAg Assay for Monokine induced gamma interferon (MIG) Biomarker Activity (AID 2283092); settings: primary human HUVEC with PBMC; actives raise or lower the signal
# Outline: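 Values reflect bidirectional fitting of ELISA-measured MIG against DMSO vehicle, taken 24 h after dosing of a co-culture of human umbilical vein endothelial cells and peripheral blood mononuclear cells.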
# [4] = BSK_SAg_PBMCCytotoxicity: PBMC Cytotoxicity Assessment in the BioMAP Diversity Plus: SAg Assay (AID 2283093); settings: primary human HUVEC with PBMC;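 also: PBMC viability measured as Alamar Blue reduction fluorescence at 546/580 nm; fitted both ways against DMSO so a hit may be loss or gain of signal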;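 as to AC50: PBMC superantigen activated with SEB plus TSST-1 one hour after compound addition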
# Outline: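 Compound added to 75,000 PBMC/well for 1 h; SEB and TSST-1 then added at 20 ng/mL final each; 90 h incubation; Alamar Blue 6 h; read 546/580 nm ex/em. Activity fitted bidirectionally relative to DMSO baseline.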
# [5] = read-out: Interleukin-8 (IL8), CXCL8 (gene 3576); test: BSK_SAg_IL8: BioMAP Diversity Plus: SAg Assay for Interleukin-8 (IL8) Biomarker Activity (AID 2283094); settings: primary human HUVEC with PBMC; actives raise or lower the signal
# Outline: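 In this co-culture of human umbilical vein endothelium with peripheral blood mononuclear cells, IL-8 is assayed by ELISA at 24 h. DMSO serves as baseline for bidirectional curve fitting.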
# [6] = BSK_SAg_SRB: Viability Assessment in the BioMAP Diversity Plus: SAg Assay (AID 2283096); settings: primary human HUVEC with PBMC;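 also: cells read one day after compound addition; hits may be either gain or loss of signal compared with DMSO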
# Outline: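 Total protein by sulforhodamine B staining, 24 h after dosing, in HUVEC–PBMC co-culture; DMSO-referenced bidirectional fitting.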
# [7] = BSK_SAg_Proliferation: Cell Proliferation Assessment in the BioMAP Diversity Plus: SAg Assay (AID 2283095); settings: primary human HUVEC with PBMC;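 also: relative cell number as total protein by SRB absorbance in sub-confluent culture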
# Outline: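 Readout is SRB-stained protein (560 nm) in a primary human HUVEC and PBMC co-culture; sub-confluent cultures are read at 96 h. Activity is fitted bidirectionally using DMSO as baseline.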
# [8] = molecular target: human CYP19A1, CYP19A1 (gene 1588) (UniProt P11511); test: NVS_ADME_hCYP19A1: NovaScreen (NVS) CYP450-related Enzyme Activity (ADME) Assay for human CYP19A1 (AID 2283098; active = hit-call score of the fitted dose curve at least 0.9, where 1 is the maximum;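 as to AC50: potency for inhibitors seen as loss of fluorescent enzyme signal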)
# Outline: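 Biochem, cell-free; recombinant enzyme + specific substrate; fluorescence intensity at 0.5 h post-dose; 10 uM duplicate primary, conc. series for actives; acetonitrile = negative control/baseline; positive and negative controls on every plate.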
# [9] = molecular target: human CYP2C9, CYP2C9 (gene 1559) (UniProt P11712); test: NVS_ADME_hCYP2C9: NovaScreen (NVS) CYP450-related Enzyme Activity (ADME) Assay for human CYP2C9 (AID 2283108; active = hit-call score of the fitted dose curve at least 0.9, where 1 is the maximum)
# Outline: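 Fluorescence readout of CYP2C9 activity (SF9-expressed human enzyme) at 0.75 h. The primary screen used 10 uM in duplicate, with concentration-response follow-up for actives; acetonitrile was the negative control.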
# [10] = molecular target: Cytochrome P450 2C19 (Homo sapiens) (UniProt P33261); test: NVS_ADME_hCYP2C19: NovaScreen (NVS) CYP450-related Enzyme Activity (ADME) Assay for human CYP2C19 (AID 2283113; active = hit-call score of the fitted dose curve at least 0.9, where 1 is the maximum;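 as to AC50: potency for inhibition seen as loss of fluorescent signal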)
# Outline: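 Cell-free recombinant human CYP2C19 from insect cells, fluorescent substrate; activity read by fluorescence intensity 1 h after dosing. Primary screen in duplicate at 10 uM; actives retested in concentration series. Signal loss versus acetonitrile negative control.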
# [11] = molecular target: Cytochrome P450 2C18 (Homo sapiens) (UniProt P33260); test: NVS_ADME_hCYP2C18: NovaScreen (NVS) CYP450-related Enzyme Activity (ADME) Assay for human CYP2C18 (AID 2283103)
# Outline: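 Cell-free recombinant human CYP2C18 with fluorogenic substrate; fluorescence intensity read 0.5 h after dosing. Single-point screen at 10 uM in duplicate, then concentration-response up to 20 uM; loss of signal fitted against acetonitrile baseline.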
# [12] = molecular target: human CYP2D6, CYP2D6 (gene 1565) (UniProt P10635); test: NVS_ADME_hCYP2D6: NovaScreen (NVS) CYP450-related Enzyme Activity (ADME) Assay for human CYP2D6 (AID 2283107; active = hit-call score of the fitted dose curve at least 0.9, where 1 is the maximum)
# Outline: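 Cell-free assay using recombinant human CYP2D6 expressed in insect cells, with a fluorogenic substrate read after 1 h. Primary screen in duplicate at 10 uM; actives followed up in concentration series. Loss of signal fitted relative to acetonitrile.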
# [13] = molecular target: rat CYP1A2, Cyp1a2 (gene 24297) (UniProt P04799); test: NVS_ADME_rCYP1A2: NovaScreen (NVS) CYP450-related Enzyme Activity (ADME) Assay for rat CYP1A2 (AID 2283115; active = hit-call score of the fitted dose curve at least 0.9, where 1 is the maximum)
# Outline: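 Cell-free recombinant rat enzyme with fluorogenic substrate, read by fluorescence intensity 1 hour after dosing. Loss of signal versus acetonitrile negative control; primary screen at 10 uM in duplicate, actives followed in concentration series.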
# Sequence of human CYP19A1, CYP19A1 (gene 1588) (P11511 whole entry, looked up): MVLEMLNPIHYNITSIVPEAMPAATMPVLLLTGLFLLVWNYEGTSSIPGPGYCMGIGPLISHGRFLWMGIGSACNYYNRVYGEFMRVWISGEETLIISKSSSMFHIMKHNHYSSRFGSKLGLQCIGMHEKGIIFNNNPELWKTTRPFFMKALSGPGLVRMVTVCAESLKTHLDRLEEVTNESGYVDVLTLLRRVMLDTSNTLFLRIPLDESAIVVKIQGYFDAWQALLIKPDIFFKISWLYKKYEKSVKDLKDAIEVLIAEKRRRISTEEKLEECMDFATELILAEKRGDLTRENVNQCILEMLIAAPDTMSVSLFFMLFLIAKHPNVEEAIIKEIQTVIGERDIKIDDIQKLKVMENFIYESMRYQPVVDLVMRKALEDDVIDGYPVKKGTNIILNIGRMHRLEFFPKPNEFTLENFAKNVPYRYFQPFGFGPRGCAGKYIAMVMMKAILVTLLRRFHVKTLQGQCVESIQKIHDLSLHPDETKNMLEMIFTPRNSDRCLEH
# Sequence of E-selectin (Homo sapiens) (P16581 whole entry, looked up): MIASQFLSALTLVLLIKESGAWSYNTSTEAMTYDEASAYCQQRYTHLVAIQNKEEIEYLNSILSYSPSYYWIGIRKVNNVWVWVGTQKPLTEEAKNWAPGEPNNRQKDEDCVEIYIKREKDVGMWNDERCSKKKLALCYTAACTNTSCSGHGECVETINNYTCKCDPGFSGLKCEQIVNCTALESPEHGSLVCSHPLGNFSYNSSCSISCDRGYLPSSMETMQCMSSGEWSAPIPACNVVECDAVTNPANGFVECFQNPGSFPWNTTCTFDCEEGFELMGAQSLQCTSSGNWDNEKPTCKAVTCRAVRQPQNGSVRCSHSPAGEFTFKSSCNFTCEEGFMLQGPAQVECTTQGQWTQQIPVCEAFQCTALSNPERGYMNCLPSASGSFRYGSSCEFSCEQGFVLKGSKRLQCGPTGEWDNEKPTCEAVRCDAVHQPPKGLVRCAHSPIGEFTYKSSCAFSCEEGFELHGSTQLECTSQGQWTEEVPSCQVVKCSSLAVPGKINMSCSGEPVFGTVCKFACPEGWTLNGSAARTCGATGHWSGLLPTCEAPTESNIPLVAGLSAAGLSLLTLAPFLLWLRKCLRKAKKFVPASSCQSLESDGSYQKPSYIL
# Sequence of Cytochrome P450 2C18 (Homo sapiens) (P33260 whole entry, looked up): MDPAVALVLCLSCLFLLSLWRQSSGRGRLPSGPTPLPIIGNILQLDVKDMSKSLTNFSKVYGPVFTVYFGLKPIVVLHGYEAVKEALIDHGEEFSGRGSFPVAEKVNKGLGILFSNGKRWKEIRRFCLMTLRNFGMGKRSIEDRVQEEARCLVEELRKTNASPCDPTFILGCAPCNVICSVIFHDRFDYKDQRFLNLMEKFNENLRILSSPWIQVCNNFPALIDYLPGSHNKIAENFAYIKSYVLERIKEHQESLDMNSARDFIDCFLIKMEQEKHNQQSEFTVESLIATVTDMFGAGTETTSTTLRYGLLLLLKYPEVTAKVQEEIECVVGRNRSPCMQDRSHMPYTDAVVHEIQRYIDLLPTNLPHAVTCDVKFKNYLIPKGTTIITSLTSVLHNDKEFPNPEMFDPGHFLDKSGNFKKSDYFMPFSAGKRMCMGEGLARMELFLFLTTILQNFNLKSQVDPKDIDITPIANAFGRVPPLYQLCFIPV
# Sequence of human CYP2C9, CYP2C9 (gene 1559) (P11712 whole entry, looked up): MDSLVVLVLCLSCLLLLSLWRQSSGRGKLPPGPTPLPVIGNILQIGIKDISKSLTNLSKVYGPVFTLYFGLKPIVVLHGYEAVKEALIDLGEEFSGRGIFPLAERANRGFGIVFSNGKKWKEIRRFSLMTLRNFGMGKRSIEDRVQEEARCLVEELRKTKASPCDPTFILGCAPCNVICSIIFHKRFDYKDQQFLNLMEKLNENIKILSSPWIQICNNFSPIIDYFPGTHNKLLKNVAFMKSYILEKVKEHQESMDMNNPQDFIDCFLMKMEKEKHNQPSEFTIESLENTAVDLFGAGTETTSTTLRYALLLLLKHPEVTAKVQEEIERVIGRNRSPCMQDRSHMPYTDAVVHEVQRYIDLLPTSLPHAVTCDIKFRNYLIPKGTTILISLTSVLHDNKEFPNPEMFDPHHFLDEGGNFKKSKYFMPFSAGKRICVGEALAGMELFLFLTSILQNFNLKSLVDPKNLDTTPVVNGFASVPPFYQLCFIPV
# Sequence of human CYP2D6, CYP2D6 (gene 1565) (P10635 whole entry, looked up): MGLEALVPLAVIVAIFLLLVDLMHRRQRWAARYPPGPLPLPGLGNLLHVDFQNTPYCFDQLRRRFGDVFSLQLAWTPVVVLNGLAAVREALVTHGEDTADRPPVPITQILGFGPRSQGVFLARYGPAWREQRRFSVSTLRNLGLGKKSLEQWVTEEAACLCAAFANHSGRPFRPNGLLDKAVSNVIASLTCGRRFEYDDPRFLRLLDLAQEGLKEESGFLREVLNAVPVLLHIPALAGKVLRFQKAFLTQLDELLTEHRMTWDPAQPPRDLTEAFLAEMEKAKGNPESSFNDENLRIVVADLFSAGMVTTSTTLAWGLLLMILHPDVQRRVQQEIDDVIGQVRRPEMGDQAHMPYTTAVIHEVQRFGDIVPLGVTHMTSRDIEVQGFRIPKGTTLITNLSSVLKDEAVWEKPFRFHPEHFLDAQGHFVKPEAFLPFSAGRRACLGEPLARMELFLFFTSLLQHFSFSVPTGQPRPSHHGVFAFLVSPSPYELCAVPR
# Sequence of rat CYP1A2, Cyp1a2 (gene 24297) (P04799 whole entry, looked up): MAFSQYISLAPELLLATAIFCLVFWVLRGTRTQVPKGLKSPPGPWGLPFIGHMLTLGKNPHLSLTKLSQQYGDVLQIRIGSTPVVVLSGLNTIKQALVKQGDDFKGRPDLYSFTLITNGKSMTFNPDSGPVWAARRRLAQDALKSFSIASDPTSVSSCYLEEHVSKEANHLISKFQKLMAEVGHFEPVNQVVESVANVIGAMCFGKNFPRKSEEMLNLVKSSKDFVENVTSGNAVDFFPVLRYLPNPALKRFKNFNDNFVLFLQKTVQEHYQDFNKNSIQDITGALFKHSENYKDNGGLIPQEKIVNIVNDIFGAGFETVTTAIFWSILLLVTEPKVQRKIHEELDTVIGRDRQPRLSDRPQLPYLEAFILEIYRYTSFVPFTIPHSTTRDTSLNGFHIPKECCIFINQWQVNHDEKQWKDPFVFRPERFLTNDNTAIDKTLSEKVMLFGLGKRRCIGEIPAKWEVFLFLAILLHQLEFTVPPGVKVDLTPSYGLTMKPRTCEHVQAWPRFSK
structure (smiles),measurement,setting,value
O=c1n(Cl)c(=O)n(Cl)c(=O)n1Cl,AC50,[1],11.6 µM (active)
same,outcome,[2],inactive
same,outcome,[3],inactive
same,outcome,[4],inactive
same,outcome,[5],inactive
same,outcome,[6],inactive
CC(C)=CC1C(C(=O)OCc2coc(Cc3ccccc3)c2)C1(C)C (configuration not stated),AC50,[1],20 µM (active)
same,AC50,[2],16.6 µM (active)
same,outcome,[3],inactive
same,AC50,[4],5.08 µM (active)
same,AC50,[5],12.7 µM (active)
same,AC50,[7],15.7 µM (active)
same,outcome,[6],inactive
same,AC50,[8],0.444 µM (active)
same,AC50,[9],5.84 µM (active)
same,AC50,[10],8.7 µM (active)
Cc1cnc(C2=NC(C)(C(C)C)C(=O)N2)c(C(=O)O)c1 (configuration not stated),outcome,[1],inactive
same,outcome,[2],inactive
same,outcome,[3],inactive
same,outcome,[4],inactive
same,outcome,[5],inactive
same,outcome,[7],inactive
same,outcome,[6],inactive
CC1(C)CON(Cc2ccccc2Cl)C1=O,outcome,[1],inactive
same,outcome,[2],inactive
same,outcome,[3],inactive
same,outcome,[4],inactive
same,outcome,[5],inactive
same,outcome,[7],inactive
same,outcome,[6],inactive
CC(C)C1(C)N=C(c2ncccc2C(=O)O)NC1=O (configuration not stated),outcome,[1],inactive
same,outcome,[2],inactive
same,outcome,[3],inactive
same,outcome,[4],inactive
same,outcome,[5],inactive
same,outcome,[7],inactive
same,outcome,[6],inactive
same,outcome,[9],inactive
C=C(C)CN(CC)c1c([N+](=O)[O-])cc(C(F)(F)F)cc1[N+](=O)[O-],outcome,[1],inactive
same,AC50,[2],33.7 µM (active)
same,outcome,[3],inactive
same,AC50,[4],30.8 µM (active)
same,outcome,[5],inactive
same,AC50,[7],28.8 µM (active)
same,AC50,[6],15.2 µM (active)
CC(C)N1C(=O)N(c2ccccc2)CSC1=NC(C)(C)C,AC50,[1],34.5 µM (active)
same,AC50,[2],27.3 µM (active)
same,AC50,[3],38.8 µM (active)
same,AC50,[4],32.2 µM (active)
same,AC50,[5],26.3 µM (active)
same,AC50,[7],27.4 µM (active)
same,AC50,[6],27.8 µM (active)
same,AC50,[11],8.79 µM (active)
N#CN=C1SCCN1Cc1ccc(Cl)nc1,outcome,[1],inactive
same,outcome,[2],inactive
same,outcome,[3],inactive
same,outcome,[4],inactive
same,outcome,[5],inactive
same,outcome,[7],inactive
same,outcome,[6],inactive
same,AC50,[8],0.933 µM (active)
same,outcome,[12],inactive
CCOc1cc(C(C)(C)C)ccc1C1COC(c2c(F)cccc2F)=N1 (configuration not stated),AC50,[1],28.5 µM (active)
same,AC50,[2],16.5 µM (active)
same,AC50,[3],36.1 µM (active)
same,AC50,[4],28.9 µM (active)
same,AC50,[5],18.6 µM (active)
same,AC50,[7],11.9 µM (active)
same,AC50,[6],22.1 µM (active)
same,outcome,[11],inactive
same,AC50,[10],7.62 µM (active)
CC1(C)C(C(=O)OC(C#N)c2cccc(Oc3ccccc3)c2)C1(C)C (configuration not stated),outcome,[1],inactive
same,AC50,[2],13.1 µM (active)
same,outcome,[3],inactive
same,outcome,[4],inactive
same,AC50,[5],26.8 µM (active)
same,AC50,[7],15.3 µM (active)
same,AC50,[6],7.56 µM (active)
same,outcome,[9],inactive
same,AC50,[10],13.8 µM (active)
Cc1cc(C)nc(Nc2ccccc2)n1,outcome,[1],inactive
same,AC50,[2],20 µM (active)
same,outcome,[3],inactive
same,AC50,[4],7.57 µM (active)
same,AC50,[5],13.8 µM (active)
same,outcome,[7],inactive
same,outcome,[6],inactive
N#Cc1c[nH]cc1-c1cccc2c1OC(F)(F)O2,AC50,[1],20.4 µM (active)
same,outcome,[2],inactive
same,outcome,[3],inactive
same,outcome,[4],inactive
same,AC50,[5],27.4 µM (active)
same,AC50,[7],20 µM (active)
same,AC50,[6],13.1 µM (active)
same,outcome,[13],inactive
CCOc1nc(F)cc2nc(S(=O)(=O)Nc3c(Cl)cccc3Cl)nn12,outcome,[1],inactive
same,outcome,[2],inactive
same,outcome,[3],inactive
same,outcome,[4],inactive
same,outcome,[5],inactive
same,outcome,[7],inactive
same,outcome,[6],inactive
CCC(C)n1c(=O)[nH]c(C)c(Br)c1=O (configuration not stated),outcome,[1],inactive
same,outcome,[2],inactive
same,outcome,[3],inactive
same,outcome,[4],inactive
same,outcome,[5],inactive
same,outcome,[7],inactive
same,outcome,[6],inactive
same,outcome,[10],inactive
Cc1ccc(N=CN(C)C=Nc2ccc(C)cc2C)c(C)c1,AC50,[1],30.9 µM (active)
same,AC50,[2],26.5 µM (active)
same,AC50,[3],30.7 µM (active)
same,AC50,[4],34.9 µM (active)
same,outcome,[5],inactive
same,AC50,[7],21.7 µM (active)
same,AC50,[6],33.2 µM (active)
same,outcome,[12],inactive
same,AC50,[10],5.27 µM (active)
Nc1c(Cl)c(Cl)nc(C(=O)O)c1Cl,outcome,[1],inactive
same,outcome,[2],inactive
same,outcome,[3],inactive
same,outcome,[4],inactive
same,outcome,[5],inactive
same,outcome,[7],inactive
same,outcome,[6],inactive
COC(=O)NC(=S)Nc1ccccc1NC(=S)NC(=O)OC,outcome,[1],inactive
same,AC50,[2],15.1 µM (active)
same,outcome,[3],inactive
same,AC50,[4],14 µM (active)
same,AC50,[5],25.1 µM (active)
same,outcome,[6],inactive
same,AC50,[10],10 µM (active)
COC(=O)N(C(=O)N1CO[C@@]2(C(=O)OC)Cc3cc(Cl)ccc3C2=N1)c1ccc(OC(F)(F)F)cc1,AC50,[1],5.47 µM (active)
same,outcome,[2],inactive
same,outcome,[3],inactive
same,outcome,[4],inactive
same,AC50,[5],5.25 µM (active)
same,AC50,[6],5.59 µM (active)
same,outcome,[9],inactive
same,AC50,[10],0.102 µM (active)
CCN(CC)C(=O)C(C)Oc1cccc2ccccc12 (configuration not stated),outcome,[1],inactive
same,AC50,[2],1.06 µM (active)
same,outcome,[3],inactive
same,outcome,[4],inactive
same,outcome,[5],inactive
same,outcome,[6],inactive
same,outcome,[8],inactive
same,AC50,[11],10.8 µM (active)
same,AC50,[9],4.54 µM (active)
same,AC50,[10],1.15 µM (active)
COCC(=O)N(c1c(C)cccc1C)C(C)C(=O)OC (configuration not stated),outcome,[1],inactive
same,outcome,[2],inactive
same,outcome,[3],inactive
same,outcome,[4],inactive
same,outcome,[5],inactive
same,AC50,[6],26.1 µM (active)
same,outcome,[8],inactive
CN=C=S,AC50,[1],20 µM (active)
same,AC50,[2],12 µM (active)
same,outcome,[3],inactive
same,outcome,[4],inactive
same,AC50,[5],11.7 µM (active)
same,outcome,[6],inactive
same,outcome,[8],inactive
CCCN(CC)CC1COC2(CCC(C(C)(C)C)CC2)O1 (configuration not stated),outcome,[1],inactive
same,AC50,[2],12.9 µM (active)
same,outcome,[3],inactive
same,AC50,[4],12.2 µM (active)
same,AC50,[5],12.1 µM (active)
same,outcome,[6],inactive
same,outcome,[9],inactive
